An excerpt weighted towards active compounds, which were near 3.9% of everything screened.
S2 tox – Viability Counterscreen for Primary qHTS for Inhibitors of ATXN expression; S2 cells (HEK-293 line with an ATXN2-luciferase reporter) viability, CellTiter-Fluor protease fluorescence, 24 h; Potency, µM (highest dose often 56.7 µM), usual class: cytotoxic; hit rate 0.49% among 400,000; AID 651635, 2014; also: nearly all actives have a fitted effect of over 40% in size
HepG2 tox-1 – qHTS for Inhibitors of TGF-b: Cytotox Counterscreen; HepG2 CAGA-GFP viability, ATP luminescence, 18 h; Potency, µM (highest dose often 46.1 µM), for inactives: at the top dose activity change, negative = cytotoxicity, hits mostly cytotoxic; hit rate 0.76% among 410,000; AID 588856, 2011
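CellTiter-Glo luminescence gave cytotoxicity after 18 hours at 37 degrees C. The cells were HepG2 CAGA-GFP in 1% FBS DMEM, stimulated with 500 pg/mL TGF-beta after compound addition. %Activity was normalised to no-cell wells (complete cell-killing) and DMSO (no toxicity), and curves were fitted and classified.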
HT1080 IDH1KD tx – qHTS for induction of synthetic lethality in tumor cells producing 2HG: qHTS for the HT-1080-IDH1KD cell line | hit rate 2% among 360,000 | AID 686971, 2013 | HT-1080 IDH1 knockdown viability, ATP luminescence, 48 h | Potency, µM (top dose mostly 46.1 µM), without a hit: top-dose activity, negative = toxicity, actives largely listed as cytotoxic;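 also: 0% = DMSO wells and -100% = cell-free medium wells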
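IDH1KD HT-1080 cells, 750/well, RPMI + 5% FBS; compound pinned after 2 h settling; 48 h, 37 °C; CellTiter-Glo luminescence; % activity normalised to DMSO and no-cell wells; curves fitted, classed by r2 and efficacy.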
HT1080NT lethal – qHTS for induction of synthetic lethality in tumor cells producing 2HG: qHTS for the HT-1080-NT fibrosarcoma cell line | Potency, µM (series often up to 46.1 µM), for the others: at the highest dose activity, negative = less viability, most hits filed as cytotoxic | hit rate 1.6% among 360,000 | AID 686970, 2013 | HT-1080-NT fibrosarcoma viability, CellTiter-Glo ATP luminescence, 48 h;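 also: NT is the 2HG producing partner of a matched IDH1 knockdown line; 0% = DMSO-treated cells and -100% = media-only wells without cells; nearly all actives have a fitted effect of over 55% in size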
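750 cells/well, RPMI + 5% FBS; 2 h settle, compound pin-transfer, 48 h at 37 degrees C. CellTiter-Glo 10 min RT, luminescence. Normalized to DMSO and media-only wells.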
ATXN2 expr inh – Primary qHTS for Inhibitors of ATXN expression | HEK-293 ATXN2-luciferase reporter, luminescence, 24 h | Potency, µM (series often up to 57 µM), inactives show at the top dose activity change, negative = inhibition, actives largely listed as inhibitors | hit rate 0.72% among 360,000 | AID 1745845, 2022; also: % is scaled to controls: 0 for no effect and ±100 for the full control effect; nearly all actives have a fitted effect of over 55% in size
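qHTS (up to 57 uM final) was run with 24 h compound exposure of reporter cells at 37 °C. Each well was multiplexed: SteadyGlo luminescence measured ATXN2-luciferase expression after a fluorogenic Gly-Phe-AFC viability readout (25 uM final).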
TGFb SMAD3 inh – qHTS for Inhibitors of TGF-b; HepG2 CAGA-GFP TGF-b/SMAD3 reporter, GFP fluorescence, 18 h; TGF-beta stimulated, 500 pg/mL final; Potency, µM (highest dose often 46.1 µM), inactives show at the highest dose activity, negative = inhibition, usual class: inhibitors; hit rate 1.2% among 410,000; also: % is scaled to controls: 0 for no effect and ±100 for the full control effect; nearly all actives have a fitted effect of over 65% in size
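Per well, imaged GFP fluorescence of HEPG2 CAGA-GFP cells gives the signal; cells get compound, then TGF-beta (500 pg/mL final), 18 h at 37 degrees C; %Activity versus -TGF-beta and +DMSO controls.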
TGFb confirm – qHTS for Inhibitors of TGF-b: Confirmation of Cherry Picks; shares compounds with TGFb SMAD3 inh; hit rate 63% among 1,600; Potency, µM (top dose mostly 46.1 µM), inactives show top-dose activity, negative = inhibition, hits mostly inhibitors; AID 720534, 2013; HepG2 CAGA-GFP TGF-b reporter, GFP fluorescence, 18 h; cells stimulated with TGF-beta, 500 pg/mL; also: % is scaled to controls: 0 for no effect and ±100 for the full control effect; nearly all actives have a fitted effect of over 65% in size
HepG2 tox-2 – qHTS for Inhibitors of TGF-b: Cytotox Counterscreen for Cherry Picks; AID 720535, 2013; hit rate 27% among 1,600; shares compounds with TGFb SMAD3 inh; Potency, µM (titrated, usually from 46.1 µM), for inactives: top-dose activity, negative = cytotoxicity, actives largely listed as inhibitors; HepG2 CAGA-GFP viability, ATP luminescence, 18 h; cells stimulated with TGF-beta, 500 pg/mL; also: % is scaled to controls: 0 for no effect and ±100 for the full control effect; nearly all actives have a fitted effect of over 70% in size
TGFb CCL64 inh – qHTS for Inhibitors of TGF-b: CCL64 Cells Orthogonal Assay for Cherry Picks; shares compounds with TGFb SMAD3 inh; CCL64 CAGA-GFP reporter, TGF-b stimulated, GFP fluorescence, 18 h; Potency, µM (highest dose often 46.1 µM), inactives show top-dose activity, negative = inhibition, most hits filed as inhibitors; hit rate 41% among 1,600; AID 720536, 2013; also: nearly all actives have a fitted effect of over 65% in size
TGFb COP inh – qHTS for Inhibitors of TGF-b: Hit Validation in HepG2 Cells using COP promoter. Potency, µM (series often up to 46.1 µM), for the others: top-dose activity, negative = inhibition, most hits filed as inhibitors. shares compounds with TGFb SMAD3 inh. hit rate 3% among 1,600. HepG2 COP-GFP TGF-b reporter, GFP fluorescence, 18 h; cells stimulated by added recombinant TGF-beta; also: nearly all actives have a fitted effect of over 70% in size
Numbers without * were called inactive; i = inactive; ? = inconclusive; / = no result shown. Calls follow the shape of the dose curve; as a rule, active = well fitted curve in the direction sought with a large enough effect; inconclusive = small, poorly fitted or top-dose-only effect, or another doubt; inactive = no such curve, though single readings can be large; an effect the other way counts as inactive or inconclusive. Potency is read from the fitted curve at half-maximal effect.

SMILES	S2 tox	HepG2 tox-1	HT1080 IDH1KD tx	HT1080NT lethal	ATXN2 expr inh	TGFb SMAD3 inh	TGFb confirm	HepG2 tox-2	TGFb CCL64 inh	TGFb COP inh
CC12CCC(c3c(C(=O)O)nn(-c4ccccc4)c31)C2(C)C (stereo unspecified)	i	-30.3%	14.5%	-1.3%	-11.5%	3.2%	/	/	/	/
Clc1ccc(-c2nc3ccc(Cl)cn3c2Cc2cccc(Cl)c2)cc1	i	-21.1%	?	?	12.6%	?	/	/	/	/
CCOc1ccc(N/C(N)=N/c2nc(C)cc(C)n2)cc1	?	-27.6%	-1.1%	-16.8%	/	?	-28.2%	-26.1%	?	7.7%
O=S(=O)(/C(=C/c1ccc(C(F)(F)F)cc1)c1nc2ccccc2[nH]1)c1ccccc1	26.7µM*	7.94µM*	4.61µM*	2.59µM*	?	5.01µM*	2.91µM*	2.59µM*	1.84µM*	?
COc1ccccc1S(=O)(=O)Cc1ccc(C(=O)N2CCN(c3ccccc3)CC2)o1	i	-27.8%	-11.0%	-0.4%	-23.1%	?	/	/	/	/
COc1ccccc1/C=N/NC(=O)c1c(-c2ccccc2)noc1C	i	-9.8%	0.0%	-0.7%	-10.0%	-2.5%	/	/	/	/
CC(C)(C)C(=O)NCC(c1ccc2c(c1)OCO2)N1CCOCC1 (stereo unspecified)	/	8.1%	/	/	/	2.4%	/	/	/	/
COc1cc(/C=N/n2c(SC)nnc(C(C)(C)C)c2=O)ccc1O	i	-12.8%	1.1%	3.1%	12.1%	3.16µM*	?	10.9%	-5.5%	2.1%
COC(=O)C1CCN(c2nc(CN(C)C3CCOC3)nc3cc(OC)c(OC)cc23)CC1 (stereo unspecified)	i	/	/	/	/	/	/	/	/	/
CCc1ccc(CNc2ncc(-c3cccc(OC)c3)n2C)cc1	/	-39.5%	/	/	/	/	/	/	/	/
O=C(CNCc1ccccc1)Nc1ccc(F)cc1	?	0.8%	-0.4%	-2.9%	17.8%	3.5%	/	/	/	/
Cc1nnc(N2CCN(c3ccccc3F)CC2)c2c1nnn2Cc1ccccc1Cl	i	6.5%	/	/	-0.3%	0.2%	/	/	/	/
CCCCC(CC)C(=O)Nc1ncc([N+](=O)[O-])s1 (stereo unspecified)	?	1.9%	18.4µM*	?	?	11.2µM*	7.31µM*	?	?	64.8%
O=[N+]([O-])c1ccc(NC(=S)NCCc2ccc(Cl)cc2)cc1	?	11.2µM*	?	?	?	6.31µM*	14.6µM*	20.6µM*	4.61µM*	97.3%
CC(=O)N1c2ccc(S(=O)(=O)N3CCC(C(=O)Nc4cccc(C(F)(F)F)c4)CC3)cc2CC1C (stereo unspecified)	i	-19.0%	?	-22.9%	?	11.2µM*	16.4µM*	?	-22.8%	-7.7%
Brc1cccc(-c2nc3ccc(Br)cn3c2Cc2ccsc2)c1	?	-7.3%	0.6%	9.0%	8.5%	11.2µM*	23.1µM*	?	?	-4.5%
C1=C/C(=C2/C=Cc3ccccc32)c2ccccc2N1	/	-33.6%	/	/	/	?	/	/	/	/
CC(=Nc1ccccc1)C1=C(O)C(Cc2ccccc2)NC1=O (stereo unspecified)	?	0.8%	?	0.581µM*	21.4%	?	?	-7.0%	3.26µM*	-17.0%
CCC(=O)N(C1=C(NC(C)C)C(=O)c2ccccc2C1=O)C(C)C	i	-35.5%	-2.9%	-15.6%	-22.1%	?	/	/	/	/
Nc1nc(NC(=O)c2ccccc2)nn1-c1ccccc1	i	3.4%	10.4%	-2.3%	/	24.8%	/	/	/	/
CCOc1ccc(CCN2C(=S)N([C@@H](CC(C)C)CN3CCCC3CN3C(=S)NC[C@@H]3Cc3ccc(O)cc3)C[C@@H]2Cc2ccc(O)cc2)cc1 (stereo partly specified)	?	12.6µM*	?	?	?	7.08µM*	20.6µM*	?	13µM*	52.9%
CCCCCOc1ccc(CSCCNC(=S)Nc2ccccc2)cc1	i	-8.9%	2.0%	11.2%	-5.4%	-11.4%	/	/	/	/
O=C(c1c[nH]c(C(=O)N2CCN(c3ccccc3F)CC2)c1)c1cccc(Cl)c1Cl	i	-5.3%	?	9.2µM*	/	10µM*	11.6µM*	?	?	70.0%
Cc1c(C(=O)NCC(C)(C)N2CCOCC2)cnn1-c1nccc(-c2cccs2)n1	i	/	/	/	/	/	/	/	/	/
COc1ccc(CN(Cc2ccco2)C(=O)c2ccccc2F)cc1	/	-15.3%	/	/	/	0.0%	/	/	/	/
Nc1nnnn1/N=C/C(Br)=C/c1ccccc1	14.1µM*	-30.1%	9.2µM*	-29.8%	25.1µM*	3.55µM*	?	?	?	33.7%
